# Laboratory results taken from PubChem BioAssay AID1508600 (Functional Genomics Laboratory (NCATS/FGL), 2020).
# Among all 53,000 sequences or so, about 3,700 (7%) were called active.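 How the source made its calls: active means gene knockdowns whose robust z-score for IL-1 alpha signal is at least 2 or at most -2, so actives lie on both sides; inactive means the rest.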 The sample as a whole holds a higher share of actives than the screen did.
# Assay: Components of the Cytosolic LPS Sensing Pathway: Gene Identification via Genome-wide siRNA Screen;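 further: robust z of the log signal after scaling to non-targeting control siRNA wells of the plate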
# Details: RAW264.7 macrophages, IL-1a HTRF, actives lie on both sides, screened at 100 nM (by protocol), cells primed 5 h with Pam3CSK4 first
# Method in brief: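 Knockdown: 100 nM siRNA, 48h, RAW264.7. Stimulation: Pam3CSK4 5 h, then LipidA via TransIT-TKO 24 h. Output: supernatant IL-1a HTRF, negative-control-normalized, log robust z-score; viability by CellTiter-Glo.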
row,Sequence,z-score
1,GGCCUUCCGCAUUUUAUCATT against Zfp729a,2.43 (active)
2,GCGGUAUCCUAGCUGUGAATT against Brsk1,-0.0667 (inactive)
3,GGCCAAAGAAGAAAGUGACTT against Opn3,-2.72 (active)
4,GGAAGUCCUGGACAUUCAGTT against Nfkbie,5.66 (active)
5,GGUAGAAUACCUUCAGAUUTT against Ercc4,2.81 (active)
6,GGAUGCUUGUGCAAAGAUGTT against Anks1b,0.862 (inactive)
7,CCACUCAAGAUCGAUACCUTT against Fgd1,0.167 (inactive)
8,GGCCGCAUACUGAUGAAAGTT against Scgn,-0.395 (inactive)
9,GGUCCUCGGUUACAGAAACTT against Cnr2,-0.263 (inactive)
10,GGAGGAGAAGAAACACCUGTT against Klc1,-1.73 (inactive)
11,GGAUGAAGAACUGAAAUCUTT against Unc13b,0.167 (inactive)
12,GCUCAGAUAAUGGCCUACATT against Smarca4,2.28 (active)
13,CCAGAUGCUAUGCUAGGGATT against Clec4a1,-0.0541 (inactive)
14,GGAACUCACCCUCAGCUUGTT against Tmem260,0.313 (inactive)
15,GCACUUCAAUCCAGUGUCUTT against Pdgfd,-1.27 (inactive)
16,GGGCUGUUUGUAGCAGAUUTT against Olfr1279,-1.12 (inactive)
17,GGGAGAAAUGCCUUUAGUCTT against Erfe,3.79 (active)
18,UUCUAAUUGUCACUUGGUGTT against Olfr1474,-0.133 (inactive)
19,GGGUUUUGAGAUGUAAUGATT against Marchf8,0.0734 (inactive)
20,GGCACUUCUUUCCAAGACGTT against Gbp7,-0.373 (inactive)
21,GGUGAUGCGAUCUUCUUUATT against Anxa10,1.76 (inactive)
22,GGCCCAAGAGCAUUCUGGATT against Slc25a19,0.552 (inactive)

row,Sequence,z-score
1,GGAAAGCACUUUUAUUCCUTT against Sgip1,-0.901 (inactive)
2,GGUUAUAGGAAGGAAUUGCTT against Krt90,2.58 (active)
3,GGUCGACAUUGAAGCUAUUTT against Ralyl,-0.517 (inactive)
4,GGCUUUUGAGAUUGCUAAATT against Mfap3l,-0.491 (inactive)
5,GCACACCAGAUCUACUUCUTT against Cyp2b9,0.3 (inactive)
6,GGUGAACUUGAGGUCACACTT against Angpt4,0.134 (inactive)
7,GGACUAAAUGGUCAAGAUUTT against Rbm8a,-2.74 (active)
8,GGAAACCUCCGAAAGGCAUTT against Rcor1,-0.0503 (inactive)
9,GGUGUGGAACGACAAACAGTT against Pla2g4f,-2.8 (active)
10,GGUCAUCAAUGCCACAGCUTT against Lpo,-2.24 (active)
11,CCCUAUCAACUGAUCUUUUTT against Scml2,-0.732 (inactive)
12,GGGCCAAUAAAGAGGACAGTT against Aanat,2.38 (active)
13,GGUGUUAAGACUCAGCUCATT against Micall2,-1.49 (inactive)
14,GGUGAAAAGAUCAGAAUACTT against Fahd1,-1.03 (inactive)
15,GGAAUCUUUAUCCACAUUCTT against Chst15,0.943 (inactive)
16,GGAAAUAUGGCAAGAAUUUTT against Rgs7,0.781 (inactive)
17,GCUAACAAAUGUCAGCAUGTT against Popdc3,0.319 (inactive)
18,GGAUAGCACAGCCCUACAUTT against Kcns1,-0.197 (inactive)
19,GCACAAUAAUAAUGACACUTT against AI597479,2.76 (active)
20,GGGAAUUUACCAAGUACCCTT against Nedd9,1.53 (inactive)
21,GGAAAAUCAAGACCUAUGGTT against Obox6,-1.37 (inactive)
22,UAAAAAUGAGCCGGGCAAUTT against Ms4a5,1.42 (inactive)

row,Sequence,z-score
1,GGCAUCACUGAUGAAUGAATT against Pacsin2,-0.585 (inactive)
2,AUCUAUUCGAAUCAGGAAGTT against Epsti1,-0.102 (inactive)
3,GCACCCAUAUCAACGAGGUTT against Olfr924,0.484 (inactive)
4,GGCAGAGCUUGGAGUAUCUTT against Gtpbp4,1.31 (inactive)
5,GGAAAGUGACUGCAUGUUCTT against Pgp,-1.3 (inactive)
6,GGUACAAUCCCAGAUUUGATT against Smc3,-2.37 (active)
7,CCUCAUGUUAAUCUGGAGATT against Gabre,0.0167 (inactive)
8,GGUAUGUCUAAGAAAACCATT against Pi4ka,0.173 (inactive)
9,GGUAGCUGUGAUAAAGCAUTT against Pcbd1,-1.81 (inactive)
10,GCUUGAGUAGUGCAGAAACTT against Jmjd1c,-1.15 (inactive)
11,GCAUCACGUAUGUGAUUUGTT against Dmrtc1a,-0.569 (inactive)
12,GGAUUAUGGACCUCUUGGUTT against 4930595M18Rik,0.554 (inactive)
13,GGAGUCCUGAAGAAUAAAGTT against Tff3,-0.0657 (inactive)
14,GGUCGAACUUCUGUGCCAUTT against Slc39a8,2.39 (active)
15,UUGGCUGCAUUAUCAUGAGTT against Olfr311,-0.419 (inactive)
16,GGUAGAGCGCAAGAAGGCATT against Nol12,1.23 (inactive)
17,GGAAGUCUGUCCAAAGCAUTT against Olfr190,0.248 (inactive)
18,CCUUCUGGAGUACAUAUCCTT against Trip6,0.16 (inactive)
19,GGUCGUAAAAAUUGAAAUCTT against Lhcgr,0.169 (inactive)
20,GGAAGUCCAUCUCUUUUGCTT against Olfr56,0.213 (inactive)
21,CCUCCUCUCCUAAAUGCCUTT against Llcfc1,-1.23 (inactive)
22,GGCUCAAAGCCAAUCUGAATT against Recql4,2.06 (active)

row,Sequence,z-score
1,GGAAGCAGAAGCUAAAGUGTT against Ubap1,2.11 (active)
2,GCCUUGAAAUGUCUGUAGCTT against Nkiras1,0.981 (inactive)
3,GCAGAGACUACUUAGCAAGTT against Adprm,2.29 (active)
4,GGAUGACGUAAUUGACGGCTT against Cyp19a1,0.0212 (inactive)
5,GCCAGUUAUGAGCAACACCTT against Slc46a1,-2.14 (active)
6,CCAGCUUUUACCUAAUACCTT against Ggt1,0.0683 (inactive)
7,GGGCACUGACAAACGUAUUTT against Olfr433,-0.34 (inactive)
8,GCCUUUGCACAGUUUGGACTT against BC002059,-1.13 (inactive)
9,GGAGGAGACUAAAGAAAAUTT against Myf6,-1.53 (inactive)
10,GGACCUGUGUGCUGAGUUGTT against Matn4,-1.59 (inactive)
11,GGUGGCAUUAAGGAAAUCATT against Olfr147,-0.0185 (inactive)
12,GAGAGAGAAUACCACUGUGTT against Gm5431,-0.244 (inactive)
13,GCCUAUUGUAAAUACAGGUTT against Bdnf,0.6 (inactive)
14,GGACCUUUCAUCAACCCAUTT against Olfr676,2.13 (active)
15,CCAUAAUAGAGGCAAUUACTT against Wscd1,0.302 (inactive)
16,GCCGUAGGUUAGAGAAUCGTT against Nxnl1,-0.348 (inactive)
17,GGGCUUCAUCAACUAUCUUTT against Spint1,1.03 (inactive)
18,CGUAGCUAAUCCGUAAAAGTT against 1700120K04Rik,-1.93 (inactive)
19,GGAGUUUUCAAAAAACAGATT against Dsc2,-0.356 (inactive)
20,GGACAAUCAGUACCUUAACTT against Tex9,-0.375 (inactive)
21,GGAGGUCACCUUCUCAAACTT against Mrgprf,0.374 (inactive)
22,GGCCUAUAUUGAUGAUUUUTT against 4930503L19Rik,2.31 (active)

row,Sequence,z-score
1,GCGAUUGAAGUCUCAGGGATT against Nrde2,-1.03 (inactive)
2,GGGUCUUCUUCCUGAGUGUTT against Ak8,-1.67 (inactive)
3,CGAUGCAAAAAGAAUAGACTT against Mark1,0.673 (inactive)
4,CCGUGUUCCGAGGAUAUGUTT against Cyp2e1,-0.212 (inactive)
5,GGAAAAAGCCAAUUAUGUCTT against Fbxl2,-0.954 (inactive)
6,GCUUCUGAUUAACCUCCAGTT against Olfr1390,-1.49 (inactive)
7,GCCCAAUCUACACAGACCATT against Slc7a13,-0.939 (inactive)
8,GGACUAUGGCUCAGCACUCTT against Ttyh1,-0.394 (inactive)
9,GGCCAUAUUUGUGACUGUGTT against Hao1,-1.58 (inactive)
10,CCUUGUUGCUCUGUCGAUCTT against Grina,0.0669 (inactive)
11,GCUCUACUGCUUCUUAGUCTT against Olfr965,-2.4 (active)
12,GGCUGUUAGAGGAAGAGAUTT against Ube3b,1.64 (inactive)
13,GGUUGUACCUACAACAGAUTT against Tiprl,-0.773 (inactive)
14,GGUGUUGAGUUCAAGUCUATT against Dennd11,-0.468 (inactive)
15,CCUUUUAGCUCUGUGUAUUTT against Gldc,-0.0983 (inactive)
16,GGCUUCCUACCUAAGGCUUTT against Bora,-0.924 (inactive)
17,CCUCAGAAAAAGCCUAUAGTT against Kcnj3,-2.13 (active)
18,GCGGUUCCAAGAUUGUUGUTT against Armc8,0.109 (inactive)
19,CGAUUGGUUGUUGUAGACATT against Abhd11,-2.56 (active)
20,GGCAAGGUCAAGGACACCATT against Tcp11,-0.77 (inactive)
